# “And” between values parts separate entries of the source, which are not always exact repeats. Identical values can stand only once. Screen size: about 5,500 compounds; about 2,000 (36%) were called active. About 18% were inconclusive and are not listed. Rule as the data show it: active = normalized growth mostly below about 0.91 (no sharp cut-off); inconclusive = no clear call, values can overlap the other calls; inactive = mostly above about 0.92. The list shows a part of the results.
# Assay: chemical genetic growth profiling, strain panel (AID 1159580);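 also: tested at 20 µM; growth read once vehicle control cultures reached saturation at 30 °C; 1 = growth at the plate median or of vehicle wells; lower values mean less growth of the strain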
# Conditions: S. cerevisiae deletion strains, growth OD
compound,measurement,setting,value
C=C1C(=O)O[C@@H]2C[C@@]3(C)CCC[C@H](C)C3=C[C@H]12,normalized growth,"locus YAL013W, strain DEP1, stronger effect = lower value",0.933 (inactive)
same,normalized growth,"locus YAL021C, strain ccr4, stronger effect = lower value",0.849 (active)
same,normalized growth,"locus YAL026C, strain drs2, stronger effect = lower value",0.718 (active)
same,normalized growth,"locus YAL030W, strain snc1, stronger effect = lower value",0.882 (active)
same,normalized growth,"locus YBL061C, strain skt5, stronger effect = lower value",0.901 (active)
same,normalized growth,"locus YBR009C, strain hhf1, stronger effect = lower value",0.733 (active)
same,normalized growth,"locus YBR021W, strain FUR4, stronger effect = lower value",1.05 (inactive)
same,normalized growth,"locus YBR023C, strain chs3, stronger effect = lower value",0.886 (active)
same,normalized growth,"locus YBR171W, strain sec66, stronger effect = lower value",0.837 (active)
same,normalized growth,"locus YBR229C, strain ROT2, stronger effect = lower value",0.943 (inactive)
same,normalized growth,"locus YBR231C, strain swc5, stronger effect = lower value",0.572 (active)
same,normalized growth,"locus YBR279W, strain paf1, stronger effect = lower value",0.88 (active)
same,normalized growth,"locus YCL011C, strain gbp2, stronger effect = lower value",0.822 (active)
same,normalized growth,"locus YCL016C, strain dcc1, stronger effect = lower value",0.849 (active)
same,normalized growth,"locus YCL029C, strain bik1, stronger effect = lower value",0.949 (inactive)
same,normalized growth,"locus YCL061C, strain MRC1, stronger effect = lower value",0.881 (active)
same,normalized growth,"locus YCL069W, strain vba3, stronger effect = lower value",0.876 (active)
same,normalized growth,"locus YCR088W, strain abp1, stronger effect = lower value",0.896 (active)
same,normalized growth,"locus YDL005C, strain med2, stronger effect = lower value",0.937 (inactive)
same,normalized growth,"locus YDL035C, strain GPR1, stronger effect = lower value",0.895 (inactive)
same,normalized growth,"locus YDL040C, strain nat1, stronger effect = lower value",0.899 (active)
same,normalized growth,"locus YDL074C, strain BRE1, stronger effect = lower value",0.72 (active)
same,normalized growth,"locus YDL101C, strain DUN1, stronger effect = lower value",0.85 (active)
same,normalized growth,"locus YDL134C, strain PPH21, stronger effect = lower value",0.848 (active)
same,normalized growth,"locus YDL185W, strain tfp1, stronger effect = lower value",0.94 (inactive)
same,normalized growth,"locus YDL192W, strain arf1, stronger effect = lower value",0.758 (active)
same,normalized growth,"locus YDR001C, strain nth1, stronger effect = lower value",0.897 (active)
same,normalized growth,"locus YDR069C, strain doa4, stronger effect = lower value",0.779 (active)
same,normalized growth,"locus YDR101C, strain arx1, stronger effect = lower value",0.945 (inactive)
same,normalized growth,"locus YDR137W, strain rgp1, stronger effect = lower value",0.267 (active)
same,normalized growth,"locus YDR150W, strain NUM1, stronger effect = lower value",0.925 (inactive)
same,normalized growth,"locus YDR159W, strain sac3, stronger effect = lower value",0.71 (active)
same,normalized growth,"locus YDR162C, strain NBP2, stronger effect = lower value",0.699 (active)
same,normalized growth,"locus YDR195W, strain ref2",1.16 [resistant] (active)
same,normalized growth,"locus YDR297W, strain sur2, stronger effect = lower value",0.855 (active)
same,normalized growth,"locus YDR318W, strain mcm21, stronger effect = lower value",0.814 (active)
same,normalized growth,"locus YDR334W, strain swr1, stronger effect = lower value",0.442 (active)
same,normalized growth,"locus YDR335W, strain msn5, stronger effect = lower value",0.875 (active)
same,normalized growth,"locus YDR388W, stronger effect = lower value",0.869 (active)
same,normalized growth,"locus YDR392W, strain spt3, stronger effect = lower value",0.127 (active)
same,normalized growth,"locus YDR502C, strain sam2, stronger effect = lower value",0.833 (active)
same,normalized growth,"locus YEL003W, strain gim4, stronger effect = lower value",0.715 (active)
same,normalized growth,"locus YEL037C, strain rad23, stronger effect = lower value",0.907 (active)
same,normalized growth,"locus YEL061C, strain CIN8 (second series), stronger effect = lower value",0.88 (active)
same,normalized growth,"locus YEL061C, strain CIN8, stronger effect = lower value",0.916 (active)
same,normalized growth,"locus YER015W, strain faa2, stronger effect = lower value",0.855 (active)
same,normalized growth,"locus YER016W, strain bim1, stronger effect = lower value",0.911 (active)
same,normalized growth,"locus YER110C, stronger effect = lower value",0.836 (active)
same,normalized growth,"locus YER111C, strain swi4, stronger effect = lower value",0.911 (inactive)
same,normalized growth,"locus YER155C, strain BEM2 (second series), stronger effect = lower value",0.585 (active)
same,normalized growth,"locus YER155C, strain BEM2, stronger effect = lower value",0.71 (active)
same,normalized growth,"locus YER167W, strain BCK2, stronger effect = lower value",0.906 (inactive)
same,normalized growth,"locus YFR010W, strain ubp6, stronger effect = lower value",0.862 (active)
same,normalized growth,"locus YGL078C, strain dbp3, stronger effect = lower value",0.981 (inactive)
same,normalized growth,"locus YGL086W, strain mad1, stronger effect = lower value",0.89 (active)
same,normalized growth,"locus YGL167C, strain pmr1, stronger effect = lower value",0.848 (active)
same,normalized growth,"locus YGL173C, strain kem1, stronger effect = lower value",0.888 (active)
same,normalized growth,"locus YGL227W, strain vid30, stronger effect = lower value",0.912 (active)
same,normalized growth,"locus YGL240W, strain doc1, stronger effect = lower value",0.599 (active)
same,normalized growth,"locus YGL248W, strain PDE1, stronger effect = lower value",0.799 (active)
same,normalized growth,"locus YGL253W, strain hxk2, stronger effect = lower value",0.742 (active)
same,normalized growth,"locus YGR135W, strain pre9, stronger effect = lower value",0.801 (active)
same,normalized growth,"locus YGR252W, strain gcn5, stronger effect = lower value",0.864 (inactive)
same,normalized growth,"locus YHR013C, strain ard1, stronger effect = lower value",0.616 (active)
same,normalized growth,"locus YHR027C, strain rpn1, stronger effect = lower value",0.874 (active)
same,normalized growth,"locus YHR030C, strain SLT2, stronger effect = lower value",0.927 (inactive) and 1.01 (inactive)
same,normalized growth,"locus YHR079C, strain IRE1 (second series), stronger effect = lower value",0.936 (inactive)
same,normalized growth,"locus YHR079C, strain IRE1, stronger effect = lower value",0.986 (inactive)
same,normalized growth,"locus YHR094C, strain hxt1, stronger effect = lower value",0.942 (inactive)
same,normalized growth,"locus YHR129C, strain ARP1, stronger effect = lower value",0.852 (active)
same,normalized growth,"locus YHR142W, strain chs7, stronger effect = lower value",0.787 (active)
same,normalized growth,"locus YHR200W, strain rpn10, stronger effect = lower value",0.876 (active)
same,normalized growth,"locus YIL066C, strain RNR3, stronger effect = lower value",0.756 (active)
same,normalized growth,"locus YIL073C, strain SPO22, stronger effect = lower value",0.717 (inactive)
same,normalized growth,"locus YIL125W, strain kgd1, stronger effect = lower value",0.953 (inactive)
same,normalized growth,"locus YIR030C, strain dcg1, stronger effect = lower value",0.903 (active)
same,normalized growth,"locus YJL092W, strain hpr5, stronger effect = lower value",0.904 (active)
same,normalized growth,"locus YJL095W, strain BCK1 (second series), stronger effect = lower value",0.894 (active)
same,normalized growth,"locus YJL095W, strain BCK1, stronger effect = lower value",0.753 (active) and 1.01 (inactive)
same,normalized growth,"locus YJL115W, strain asf1, stronger effect = lower value",0.88 (active)
same,normalized growth,"locus YJL129C, strain trk1, stronger effect = lower value",0.76 (active)
same,normalized growth,"locus YJL134W, strain LCB3, stronger effect = lower value",0.934 (inactive)
same,normalized growth,"locus YJL154C, strain vps35, stronger effect = lower value",0.921 (inactive)
same,normalized growth,"locus YJL164C, strain tpk1, stronger effect = lower value",0.809 (active)
same,normalized growth,"locus YJL166W, strain qcr8, stronger effect = lower value",0.654 (active)
same,normalized growth,"locus YJL168C, strain set2, stronger effect = lower value",0.951 (inactive)
same,normalized growth,"locus YJL187C, strain SWE1 (second series), stronger effect = lower value",0.875 (inactive)
same,normalized growth,"locus YJL187C, strain SWE1, stronger effect = lower value",0.903 (active)
